Source: PubChem BioAssay (Tox21)
Results filed as inconclusive are left out. The source made the active and inactive calls. Unless noted, calls follow the shape of the dose curve; as a rule, active = well fitted curve in the direction sought with a large enough effect in the repeat runs; inconclusive = weak or mixed curves; inactive = no such curve, though single readings can be large; an effect the other way counts as inactive or inconclusive.

Columns and labels:
[1] = qHTS assay to identify aromatase inhibitors - cell viability counter screen (AID 743084);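 also: cells stimulated with testosterone during compound exposure; nearly all actives have a fitted effect of over 55% in size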
[2] = biological target: Aryl hydrocarbon receptor (Homo sapiens) (UniProt P35869); assay: qHTS assay to identify small molecule that activate the aryl hydrocarbon receptor (AhR) signaling pathway (AID 743085); also: nearly all actives have a fitted effect of over 15% in size; also: potency is read from the fitted curve at half-maximal effect;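 as to activation: HG2L7.5c1 human HepG2 liver cells with stably integrated DRE-driven firefly reporter; series mostly up to about 70 µM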
Chain of Aryl hydrocarbon receptor (Homo sapiens) (P35869 whole entry, looked up): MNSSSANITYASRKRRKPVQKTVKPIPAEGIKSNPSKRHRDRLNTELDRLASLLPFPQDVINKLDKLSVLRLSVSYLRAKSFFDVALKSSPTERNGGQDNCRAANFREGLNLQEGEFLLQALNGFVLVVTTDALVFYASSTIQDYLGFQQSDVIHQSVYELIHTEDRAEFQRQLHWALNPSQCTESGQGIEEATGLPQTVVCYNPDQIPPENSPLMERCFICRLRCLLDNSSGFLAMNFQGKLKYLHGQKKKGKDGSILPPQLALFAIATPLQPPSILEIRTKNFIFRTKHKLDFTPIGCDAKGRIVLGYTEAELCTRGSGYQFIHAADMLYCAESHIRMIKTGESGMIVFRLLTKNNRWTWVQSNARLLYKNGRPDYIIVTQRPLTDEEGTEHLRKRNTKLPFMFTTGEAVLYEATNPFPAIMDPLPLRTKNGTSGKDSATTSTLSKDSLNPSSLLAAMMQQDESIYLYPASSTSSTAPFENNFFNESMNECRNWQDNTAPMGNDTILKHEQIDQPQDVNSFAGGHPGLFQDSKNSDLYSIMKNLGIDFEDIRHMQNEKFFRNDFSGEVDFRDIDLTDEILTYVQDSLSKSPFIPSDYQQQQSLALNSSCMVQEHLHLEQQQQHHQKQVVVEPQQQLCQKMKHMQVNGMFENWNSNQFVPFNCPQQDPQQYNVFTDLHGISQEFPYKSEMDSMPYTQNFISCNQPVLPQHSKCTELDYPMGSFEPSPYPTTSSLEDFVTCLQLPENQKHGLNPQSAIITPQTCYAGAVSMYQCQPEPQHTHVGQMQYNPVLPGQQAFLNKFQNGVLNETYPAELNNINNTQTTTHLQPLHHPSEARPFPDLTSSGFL
Method in brief: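 Stably transfected human liver carcinoma cells (HG2L7.5c1; 20 DRE-firefly luciferase) were incubated 5 h, dosed, and kept 24 h at 37C. Agonism was scored from increased luciferase luminescence.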

[3] = qHTS assay to identify small molecule that activate the aryl hydrocarbon receptor (AhR) signaling pathway - cell viability counter screen (AID 743086);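 also: HepG2 liver cells carrying the AhR DRE luciferase reporter; series mostly up to about 70 µM; nearly all actives have a fitted effect of over 45% in size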
Method in brief: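 HepG2-AhR-luc (HG2L7.5c1) cells, 4000/well, were preincubated 5 h at 37C, exposed to compound in qHTS format for 24 hr at 37C, then given CellTiter-Fluor for 30 min; viability was read as fluorescence in the reporter wells.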

[4] = biological target: Peroxisome proliferator-activated receptor gamma (Homo sapiens) (UniProt P37231); assay: qHTS assay to identify small molecule agonists of the peroxisome proliferator-activated receptor gamma (PPARg) signaling pathway (AID 743094; active = well fitted activation curve with a large enough effect in the signal ratio in the repeat runs, not every such curve was filed as active; the % refers to the signal ratio)
Chain of Peroxisome proliferator-activated receptor gamma (Homo sapiens) (P37231 whole entry, looked up): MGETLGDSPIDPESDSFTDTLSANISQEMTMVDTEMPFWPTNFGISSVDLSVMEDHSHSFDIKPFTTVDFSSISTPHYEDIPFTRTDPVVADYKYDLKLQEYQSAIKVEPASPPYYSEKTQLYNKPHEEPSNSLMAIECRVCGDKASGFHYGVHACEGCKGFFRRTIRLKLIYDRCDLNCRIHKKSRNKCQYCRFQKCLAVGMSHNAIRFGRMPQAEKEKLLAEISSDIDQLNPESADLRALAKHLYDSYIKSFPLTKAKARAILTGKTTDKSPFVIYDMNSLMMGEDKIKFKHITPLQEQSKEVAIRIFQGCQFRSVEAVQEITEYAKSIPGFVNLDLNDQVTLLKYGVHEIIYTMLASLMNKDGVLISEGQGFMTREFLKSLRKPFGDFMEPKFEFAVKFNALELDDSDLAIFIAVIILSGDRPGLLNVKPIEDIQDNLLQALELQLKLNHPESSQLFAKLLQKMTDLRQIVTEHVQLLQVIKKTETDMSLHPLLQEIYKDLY
Method in brief: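 GeneBLAzer PPARg UAS-bla HEK293H cells were plated, rested 5 h, then exposed to compounds for 17 h at 37C. Beta-lactamase activity was read by LiveBLAzer B/G FRET substrate fluorescence after 1 h at room temperature.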

[5] = qHTS assay to identify small molecule antagonists of the peroxisome proliferator-activated receptor gamma (PPARg) signaling pathway - cell viability counter screen (AID 743194); also: nearly all actives have a fitted effect of over 55% in size
Method in brief: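 PPARg-UAS-bla HEK293H cells were plated, rested 5 h at 37 C, then treated with compounds plus rosiglitazone (50 nM final) for 17 h at 37 C; viability was then read by CellTiter-Glo luminescence after 30 min at room temperature.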

[6] = qHTS assay for small molecule agonists of the antioxidant response element (ARE) signaling pathway (AID 743202; active = well fitted activation curve with a large enough effect in the signal ratio in the repeat runs, not every such curve was filed as active; the % refers to the signal ratio; also: potency is read from the fitted curve at half-maximal effect)
Method in brief: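 Read-out: LiveBLAzer B/G FRET substrate fluorescence after 2 h at room temperature, following 16 h compound treatment at 37 C of HepG2 cells carrying an ARE-driven beta-lactamase reporter.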

[7] = qHTS assay for small molecule agonists of the antioxidant response element (ARE) signaling pathway - cell viability counter screen (AID 743203; calls by dose curve; also: nearly all actives have a fitted effect of over 55% in size)
Method in brief: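 ARE-bla HepG2 cells were plated, rested 5 h at 37C/5% CO2, then exposed to compounds in DMSO for 16 h. Viability was read as CellTiter-Glo luminescence after 30 min at room temperature, in the same wells as the ARE screen.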

[8] = qHTS assay for small molecule activators of the heat shock response signaling pathway - cell viability counter screen (AID 743209); also: nearly all actives have a fitted effect of over 50% in size
Method in brief: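 HSE-bla HeLa cells plated overnight, then exposed to Tox21 compounds (23 nL in DMSO) for 5 h at 37 C. After the bla reporter read, CellTiter-Glo was added in the same wells and luminescence read after 30 min at room temperature.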

[9] = qHTS assay for small molecule activators of the heat shock response signaling pathway (AID 743210; active = well fitted activation curve with a large enough effect in the signal ratio in the repeat runs, with a control signal flat, not every such curve was filed as active; the % refers to the signal ratio; also: series mostly up to about 63 µM)
Method in brief: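 HSE-bla HeLa cells (beta-lactamase reporter under heat shock response elements) were exposed to compounds for 5 h at 37 C, then loaded with LiveBLAzer B/G FRET substrate for 2.5 h at room temperature before fluorescence reading.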

[10] = biological target: Peroxisome proliferator-activated receptor gamma (Homo sapiens) (UniProt P37231); assay: qHTS assay to identify small molecule antagonists of the peroxisome proliferator-activated receptor gamma (PPARg) signaling pathway (AID 743191; calls by dose curve; also: series mostly up to about 63 µM; nearly all actives have a fitted effect of over 30% in size)
Method in brief: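 GeneBLAzer PPARg UAS-bla HEK293H cells carrying a UAS-driven beta-lactamase reporter were plated at 3000 cells/well, preincubated 5 h at 37C, then given compound for 17 h at 37C; LiveBLAzer B/G FRET substrate was read after 1 h at room temperature.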

Measured: Potency

CC(C)(C)c1cc(CCC(=O)NN)cc(C(C)(C)C)c1O
not listed: [10]
inactive: all other assays above

COc1ccc(-c2cc(=O)c3c(O)cc(O[C@@H]4O[C@H](CO[C@@H]5O[C@@H](C)[C@H](O)[C@@H](O)[C@H]5O)[C@@H](O)[C@H](O)[C@H]4O)cc3o2)cc1O
active: [2] 29.8 µM
not listed: [6] | [10]
inactive: all other assays above

CC(C)OC(=O)CCCCC(=O)OC(C)C
active: [2] 54.6 µM | [6] 30.7 µM
not listed: [10]
inactive: all other assays above

CCOc1cc(NC(C)=O)ccc1C(=O)OC
not listed: [5]
inactive: all other assays above

CC(=O)/C=C/C1C(C)=CCC(C)C1(C)C (stereo unspecified)
not listed: [5] | [6] | [9]
inactive: all other assays above

C=Cc1ccccn1
not listed: [5]
inactive: all other assays above

COCCOCCOCCOCCO
not listed: [10]
inactive: all other assays above

O=C1CCCC(=O)O1
not listed: [5] | [6]
inactive: all other assays above

NS(=O)(=O)c1ccc(NC(=O)CCC(=O)O)cc1
not listed: [5] | [10]
inactive: all other assays above

C[C@H](N)[C@H](O)c1cccc(O)c1
not listed: [5]
inactive: all other assays above

CCC(CC)CO
not listed: [5]
inactive: all other assays above

CCCC(=O)C(C)=O
not listed: [3]
inactive: all other assays above

CC(C)CCCC(C)(C)O
not listed: [3] | [9]
inactive: all other assays above

CN(C)CCOCCO
not listed: [3] | [5]
inactive: all other assays above

CC(=O)NCCCCCC(=O)O
not listed: [3] | [5]
inactive: all other assays above

O=C(O)C(=O)Cc1ccccc1
active: [6] 27.3 µM
not listed: [4] | [5]
inactive: all other assays above

O=C1O[C@@H]2[C@@H](O)[C@H](O)O[C@@H]2[C@H]1O
not listed: [3]
inactive: all other assays above

CCN(C)C(=O)Oc1cccc([C@H](C)N(C)C)c1
not listed: [3] | [5]
inactive: all other assays above

CC(=O)c1ccc2c(c1)Cc1ccccc1-2
active: [2] 54.5 µM | [6] 7.7 µM
not listed: [3]
inactive: all other assays above
